Among the data in ChEMBL document CHEMBL2218924, “A broad activity screen in support of a chemogenomic map for kinase signalling research and drug discovery” (Biochem J, 2013) are residual activity values, retold here.

In assay [1] the target is T1, Serine/threonine-protein kinase haspin (Homo sapiens) (UniProt Q8TF76).
T1 sequence (whole entry): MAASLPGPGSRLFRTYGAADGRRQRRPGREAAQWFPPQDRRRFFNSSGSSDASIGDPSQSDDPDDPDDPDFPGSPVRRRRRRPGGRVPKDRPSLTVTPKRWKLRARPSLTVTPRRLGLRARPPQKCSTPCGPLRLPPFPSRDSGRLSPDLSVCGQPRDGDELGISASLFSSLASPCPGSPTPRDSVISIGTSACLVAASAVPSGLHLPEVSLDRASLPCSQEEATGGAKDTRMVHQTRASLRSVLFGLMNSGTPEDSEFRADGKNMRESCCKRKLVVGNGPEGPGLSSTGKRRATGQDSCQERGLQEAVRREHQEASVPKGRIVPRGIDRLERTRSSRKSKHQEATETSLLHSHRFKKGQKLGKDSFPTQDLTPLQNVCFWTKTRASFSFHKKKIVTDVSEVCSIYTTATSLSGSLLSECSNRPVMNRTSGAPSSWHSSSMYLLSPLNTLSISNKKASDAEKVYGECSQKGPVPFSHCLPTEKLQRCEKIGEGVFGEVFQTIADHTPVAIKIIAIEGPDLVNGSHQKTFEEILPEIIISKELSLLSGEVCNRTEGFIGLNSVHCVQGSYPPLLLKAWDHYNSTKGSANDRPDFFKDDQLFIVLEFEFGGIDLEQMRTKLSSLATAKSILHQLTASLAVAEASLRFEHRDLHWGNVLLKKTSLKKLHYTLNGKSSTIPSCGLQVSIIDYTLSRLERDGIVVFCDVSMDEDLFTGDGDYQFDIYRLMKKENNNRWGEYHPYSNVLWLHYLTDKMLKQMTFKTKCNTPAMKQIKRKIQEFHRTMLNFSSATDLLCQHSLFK
Conditions: at 10 µM; call rule not given here.

Assay [2] deals with Tyrosine-protein kinase HCK (Homo sapiens) (UniProt P08631). The conditions noted are these: at 1 µM.
Sequence of Tyrosine-protein kinase HCK (Homo sapiens) (P08631 2-526 limits assumed): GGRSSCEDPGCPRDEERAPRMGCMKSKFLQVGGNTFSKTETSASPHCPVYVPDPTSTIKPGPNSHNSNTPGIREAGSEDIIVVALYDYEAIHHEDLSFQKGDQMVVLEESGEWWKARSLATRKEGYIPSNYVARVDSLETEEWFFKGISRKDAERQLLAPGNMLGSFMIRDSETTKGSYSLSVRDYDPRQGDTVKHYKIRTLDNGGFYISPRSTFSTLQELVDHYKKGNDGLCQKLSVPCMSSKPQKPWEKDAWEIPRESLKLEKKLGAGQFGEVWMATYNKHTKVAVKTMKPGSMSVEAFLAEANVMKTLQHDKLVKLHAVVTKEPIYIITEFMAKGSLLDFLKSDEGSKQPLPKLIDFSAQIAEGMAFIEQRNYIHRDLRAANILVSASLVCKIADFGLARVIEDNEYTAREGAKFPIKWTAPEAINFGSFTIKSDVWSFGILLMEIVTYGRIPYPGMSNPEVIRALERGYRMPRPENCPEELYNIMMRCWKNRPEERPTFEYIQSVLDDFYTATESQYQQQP
Assay [3] has the same target. Conditions: at 10 µM.
Assay [4] has as its target Insulin-like growth factor 1 receptor (Homo sapiens) (UniProt P08069). Conditions: at 1 µM.
The target of assay [5] is T2, Protein kinase C zeta type (Homo sapiens) (UniProt Q05513).
T2 sequence (whole entry): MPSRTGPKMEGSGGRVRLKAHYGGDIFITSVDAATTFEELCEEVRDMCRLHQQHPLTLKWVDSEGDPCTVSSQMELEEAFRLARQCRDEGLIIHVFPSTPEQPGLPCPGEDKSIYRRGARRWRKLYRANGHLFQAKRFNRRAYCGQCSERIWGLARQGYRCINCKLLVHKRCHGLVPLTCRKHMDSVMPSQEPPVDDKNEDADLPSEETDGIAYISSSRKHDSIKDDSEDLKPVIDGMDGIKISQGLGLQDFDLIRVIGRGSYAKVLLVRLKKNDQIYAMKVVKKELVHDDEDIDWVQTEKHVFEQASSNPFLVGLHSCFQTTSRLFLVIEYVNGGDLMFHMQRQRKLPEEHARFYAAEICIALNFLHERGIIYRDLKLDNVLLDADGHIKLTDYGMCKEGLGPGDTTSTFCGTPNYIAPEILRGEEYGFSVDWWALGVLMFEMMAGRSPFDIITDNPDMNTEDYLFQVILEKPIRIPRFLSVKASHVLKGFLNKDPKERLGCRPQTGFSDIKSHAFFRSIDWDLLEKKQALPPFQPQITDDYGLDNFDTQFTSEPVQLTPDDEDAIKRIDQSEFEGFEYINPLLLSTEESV
The conditions noted are these: at 10 µM.

Assay [6] deals with Protein kinase C eta type (Homo sapiens) (UniProt P24723). The conditions noted are these: at 1 µM.
Sequence of Protein kinase C eta type (Homo sapiens) (P24723 whole entry): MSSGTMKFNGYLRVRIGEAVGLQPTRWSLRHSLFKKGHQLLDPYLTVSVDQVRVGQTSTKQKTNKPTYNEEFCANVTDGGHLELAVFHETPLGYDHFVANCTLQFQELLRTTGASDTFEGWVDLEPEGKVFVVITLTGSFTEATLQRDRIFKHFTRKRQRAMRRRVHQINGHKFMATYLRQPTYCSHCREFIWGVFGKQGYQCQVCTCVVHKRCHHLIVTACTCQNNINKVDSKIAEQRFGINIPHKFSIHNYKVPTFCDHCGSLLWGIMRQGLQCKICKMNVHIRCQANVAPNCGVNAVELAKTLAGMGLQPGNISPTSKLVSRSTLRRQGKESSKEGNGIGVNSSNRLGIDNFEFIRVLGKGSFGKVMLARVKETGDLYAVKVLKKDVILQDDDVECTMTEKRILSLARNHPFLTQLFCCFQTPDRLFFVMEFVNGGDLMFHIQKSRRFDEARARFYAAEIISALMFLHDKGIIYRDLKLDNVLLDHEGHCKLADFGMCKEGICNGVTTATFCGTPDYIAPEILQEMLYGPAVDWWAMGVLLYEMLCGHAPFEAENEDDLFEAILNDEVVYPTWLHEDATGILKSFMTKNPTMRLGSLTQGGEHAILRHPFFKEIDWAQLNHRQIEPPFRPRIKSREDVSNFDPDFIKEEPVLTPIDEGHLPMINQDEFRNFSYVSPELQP
For assay [7] the target is unchanged. Conditions: at 10 µM.
In assay [8] the target is Protein kinase C theta type (Homo sapiens) (UniProt Q04759). Conditions: at 1 µM.
Sequence of Protein kinase C theta type (Homo sapiens) (Q04759 whole entry, looked up): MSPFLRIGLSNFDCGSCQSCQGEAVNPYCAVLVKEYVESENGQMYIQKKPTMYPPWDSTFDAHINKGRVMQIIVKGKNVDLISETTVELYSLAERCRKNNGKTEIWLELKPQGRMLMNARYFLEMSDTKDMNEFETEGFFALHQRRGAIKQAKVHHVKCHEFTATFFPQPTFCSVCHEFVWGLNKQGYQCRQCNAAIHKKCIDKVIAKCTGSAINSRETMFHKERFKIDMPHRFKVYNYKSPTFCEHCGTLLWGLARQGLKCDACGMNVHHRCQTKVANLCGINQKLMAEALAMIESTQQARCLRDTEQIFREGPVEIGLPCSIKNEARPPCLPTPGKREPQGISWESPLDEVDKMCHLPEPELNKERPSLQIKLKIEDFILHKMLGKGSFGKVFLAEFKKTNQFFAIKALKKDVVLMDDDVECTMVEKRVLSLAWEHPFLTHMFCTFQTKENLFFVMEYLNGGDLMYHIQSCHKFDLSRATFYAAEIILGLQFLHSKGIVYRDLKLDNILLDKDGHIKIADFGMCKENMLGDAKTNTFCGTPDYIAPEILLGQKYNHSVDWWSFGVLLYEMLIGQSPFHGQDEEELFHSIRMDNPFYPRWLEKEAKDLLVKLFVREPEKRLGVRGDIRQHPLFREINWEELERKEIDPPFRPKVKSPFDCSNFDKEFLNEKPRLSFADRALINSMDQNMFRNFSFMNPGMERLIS
The target is the same in assay [9]. Conditions: at 10 µM.
The target of assay [10] is Insulin-like growth factor 1 receptor (Homo sapiens) (UniProt P08069). Conditions: at 10 µM.
Sequence of Insulin-like growth factor 1 receptor (Homo sapiens) (P08069 31-736 limits assumed): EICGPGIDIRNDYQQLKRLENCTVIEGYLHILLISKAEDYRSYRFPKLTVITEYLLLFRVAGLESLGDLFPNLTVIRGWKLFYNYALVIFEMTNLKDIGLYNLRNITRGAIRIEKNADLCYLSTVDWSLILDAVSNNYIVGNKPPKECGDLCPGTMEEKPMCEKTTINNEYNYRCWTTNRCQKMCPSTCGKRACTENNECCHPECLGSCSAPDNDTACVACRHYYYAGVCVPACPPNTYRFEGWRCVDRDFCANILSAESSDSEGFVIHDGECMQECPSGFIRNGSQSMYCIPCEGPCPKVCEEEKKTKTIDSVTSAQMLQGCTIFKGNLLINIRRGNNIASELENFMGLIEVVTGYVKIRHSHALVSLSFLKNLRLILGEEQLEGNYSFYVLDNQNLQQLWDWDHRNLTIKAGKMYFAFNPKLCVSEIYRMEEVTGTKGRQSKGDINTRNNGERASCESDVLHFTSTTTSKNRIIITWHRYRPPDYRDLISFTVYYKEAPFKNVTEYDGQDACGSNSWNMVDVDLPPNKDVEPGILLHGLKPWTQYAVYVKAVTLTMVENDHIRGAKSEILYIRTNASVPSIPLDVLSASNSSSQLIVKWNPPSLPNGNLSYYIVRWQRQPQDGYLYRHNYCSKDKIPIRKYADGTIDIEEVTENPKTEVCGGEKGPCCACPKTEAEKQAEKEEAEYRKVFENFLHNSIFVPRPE
Sequence of Insulin-like growth factor 1 receptor (Homo sapiens) (P08069 741-1367 limits assumed): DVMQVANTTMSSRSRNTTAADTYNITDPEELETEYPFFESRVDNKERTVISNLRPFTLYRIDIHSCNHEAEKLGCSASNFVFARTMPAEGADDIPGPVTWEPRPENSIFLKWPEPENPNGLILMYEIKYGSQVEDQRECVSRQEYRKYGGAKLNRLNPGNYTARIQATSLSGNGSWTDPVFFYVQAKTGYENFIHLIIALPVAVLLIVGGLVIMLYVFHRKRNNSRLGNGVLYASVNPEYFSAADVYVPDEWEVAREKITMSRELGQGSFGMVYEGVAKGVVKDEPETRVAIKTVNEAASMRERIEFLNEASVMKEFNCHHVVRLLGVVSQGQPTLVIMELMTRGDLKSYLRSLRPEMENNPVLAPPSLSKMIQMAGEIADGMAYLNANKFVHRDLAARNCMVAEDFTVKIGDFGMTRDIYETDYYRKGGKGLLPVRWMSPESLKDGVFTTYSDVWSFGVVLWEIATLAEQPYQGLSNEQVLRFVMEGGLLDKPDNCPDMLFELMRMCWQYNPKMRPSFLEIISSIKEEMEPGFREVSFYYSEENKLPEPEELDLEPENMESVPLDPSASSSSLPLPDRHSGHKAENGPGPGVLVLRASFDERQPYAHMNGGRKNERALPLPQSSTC
The target in assay [11] is T3, Serine/threonine-protein kinase D1 (Homo sapiens) (UniProt Q15139).
T3 sequence (whole entry): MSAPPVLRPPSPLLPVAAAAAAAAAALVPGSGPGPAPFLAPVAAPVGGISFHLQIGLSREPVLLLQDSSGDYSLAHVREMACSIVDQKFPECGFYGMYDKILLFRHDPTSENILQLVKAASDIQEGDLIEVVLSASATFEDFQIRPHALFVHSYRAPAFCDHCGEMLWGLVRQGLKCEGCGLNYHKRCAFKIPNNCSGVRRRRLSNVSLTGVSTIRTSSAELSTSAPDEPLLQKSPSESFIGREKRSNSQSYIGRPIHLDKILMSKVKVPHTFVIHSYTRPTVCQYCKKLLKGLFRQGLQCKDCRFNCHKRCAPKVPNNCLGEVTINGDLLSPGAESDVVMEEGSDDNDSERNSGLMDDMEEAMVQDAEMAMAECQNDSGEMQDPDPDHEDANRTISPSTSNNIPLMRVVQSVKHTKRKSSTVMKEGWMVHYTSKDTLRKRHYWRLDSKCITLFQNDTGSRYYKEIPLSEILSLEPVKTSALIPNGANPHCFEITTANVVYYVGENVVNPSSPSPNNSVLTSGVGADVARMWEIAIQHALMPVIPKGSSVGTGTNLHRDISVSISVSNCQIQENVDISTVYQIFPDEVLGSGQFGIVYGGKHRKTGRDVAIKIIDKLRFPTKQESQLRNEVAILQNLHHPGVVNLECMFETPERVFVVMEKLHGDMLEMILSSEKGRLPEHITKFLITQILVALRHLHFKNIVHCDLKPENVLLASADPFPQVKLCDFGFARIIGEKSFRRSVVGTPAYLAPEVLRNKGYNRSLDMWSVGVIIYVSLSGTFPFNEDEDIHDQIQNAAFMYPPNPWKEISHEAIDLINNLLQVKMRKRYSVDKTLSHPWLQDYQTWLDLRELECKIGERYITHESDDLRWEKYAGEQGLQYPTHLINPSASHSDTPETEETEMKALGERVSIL
Conditions: at 1 µM.

Assay [12] deals with T4, Serine/threonine-protein kinase D2 (Homo sapiens) (UniProt Q9BZL6).
T4 sequence (whole entry): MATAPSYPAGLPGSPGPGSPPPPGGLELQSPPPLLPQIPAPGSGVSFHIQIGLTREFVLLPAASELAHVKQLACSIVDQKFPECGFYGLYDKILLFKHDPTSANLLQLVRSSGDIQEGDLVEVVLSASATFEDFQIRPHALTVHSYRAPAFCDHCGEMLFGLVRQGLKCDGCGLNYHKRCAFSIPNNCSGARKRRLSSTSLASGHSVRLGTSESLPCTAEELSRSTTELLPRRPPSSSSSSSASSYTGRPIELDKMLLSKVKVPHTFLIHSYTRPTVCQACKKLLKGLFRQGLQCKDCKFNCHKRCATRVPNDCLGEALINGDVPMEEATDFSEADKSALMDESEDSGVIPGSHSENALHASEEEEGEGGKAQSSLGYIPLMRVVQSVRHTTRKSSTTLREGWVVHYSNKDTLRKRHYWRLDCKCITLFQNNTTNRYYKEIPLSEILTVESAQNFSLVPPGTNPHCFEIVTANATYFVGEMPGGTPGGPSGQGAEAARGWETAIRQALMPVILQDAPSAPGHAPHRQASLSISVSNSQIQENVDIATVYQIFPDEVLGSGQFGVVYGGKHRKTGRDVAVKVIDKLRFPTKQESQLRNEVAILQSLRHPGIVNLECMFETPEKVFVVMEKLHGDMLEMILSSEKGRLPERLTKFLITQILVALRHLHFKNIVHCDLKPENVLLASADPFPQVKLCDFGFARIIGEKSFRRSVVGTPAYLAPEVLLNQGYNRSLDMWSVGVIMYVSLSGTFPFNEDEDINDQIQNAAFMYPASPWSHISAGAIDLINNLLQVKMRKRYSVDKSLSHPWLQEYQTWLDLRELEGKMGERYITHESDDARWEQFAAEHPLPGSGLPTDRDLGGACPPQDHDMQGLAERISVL
Conditions: at 10 µM.

The target in assay [13] is T3, Serine/threonine-protein kinase D1 (Homo sapiens). The conditions noted are these: at 10 µM.
Assay [14] concerns the target T1, Serine/threonine-protein kinase haspin (Homo sapiens). The conditions noted are these: at 1 µM.
Assay [15] concerns the target T5, Protein kinase C iota type (Homo sapiens) (UniProt P41743).
T5 sequence (whole entry): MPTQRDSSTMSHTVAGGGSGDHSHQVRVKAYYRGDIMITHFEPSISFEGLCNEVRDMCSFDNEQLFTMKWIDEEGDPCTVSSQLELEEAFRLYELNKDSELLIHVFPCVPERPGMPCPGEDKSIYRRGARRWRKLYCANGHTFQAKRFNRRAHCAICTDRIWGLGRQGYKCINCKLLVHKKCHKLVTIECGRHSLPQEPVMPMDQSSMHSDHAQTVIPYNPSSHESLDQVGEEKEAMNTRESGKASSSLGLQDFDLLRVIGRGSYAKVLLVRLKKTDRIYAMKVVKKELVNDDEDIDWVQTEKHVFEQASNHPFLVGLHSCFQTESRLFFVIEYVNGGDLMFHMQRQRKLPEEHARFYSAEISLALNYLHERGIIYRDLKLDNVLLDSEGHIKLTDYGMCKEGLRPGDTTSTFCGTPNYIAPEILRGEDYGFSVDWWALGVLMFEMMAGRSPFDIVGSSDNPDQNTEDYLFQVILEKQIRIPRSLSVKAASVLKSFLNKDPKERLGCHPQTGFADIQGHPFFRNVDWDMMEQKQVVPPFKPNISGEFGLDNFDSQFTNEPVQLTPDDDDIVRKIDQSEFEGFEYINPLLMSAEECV
The conditions noted are these: at 1 µM.

The target of assay [16] is T5, Protein kinase C iota type (Homo sapiens). Conditions: at 10 µM.
The target in assay [17] is Tyrosine-protein kinase HCK (Homo sapiens) (UniProt P08631). The conditions noted are these: at 1 µM. This is another data set of the same source.
Assay [18] has the same target. The conditions noted are these: at 10 µM. This is another data set of the same source.
The target of assay [19] is T4, Serine/threonine-protein kinase D2 (Homo sapiens). The conditions noted are these: at 1 µM.

As usually defined, the residual activity is the signal under treatment as a percentage of the control signal. As for `O=C1NC(=O)C(c2cn(CCCn3ccnc3)c3ccccc23)=C1Nc1ccccc1`, the residual activity is 52% in assay [1]; 80% in [2]; 65% in assay [3]; 140% in assay [4]; 50% in [5]; 15% in assay [6]. The residual activity is 2% in assay [7], 3% in assay [8] and 2% in [9].
Turning to `CN([C@@H](Cc1ccc(OS(=O)(=O)c2cccc3cnccc23)cc1)C(=O)N1CCN(c2ccccc2)CC1)S(=O)(=O)c1cccc2cnccc12`, the residual activity was found to be 57% in assay [1]; 86% in [2]; 61% in assay [3]; 182% in assay [10]; 116% in assay [6]; 100% in assay [7]. The residual activity in assay [11] came to 113%; in [12], 79%.
As to `Fc1ccc(-c2nc3n(c2-c2ccncc2)CCS3)cc1`, the residual activity in [1] turned out to be 96%; in assay [2] it was 95%; in assay [3] it was 94%; in assay [13] it was 48%; in assay [12], 89%.
Regarding `NC(=O)c1cccc(-c2cc(Nc3ccc(OC(F)(F)F)cc3)ncn2)c1`, the residual activity is 84% in [14]; 65% in [1]; 91% in assay [7]; 92% (inactive) in [15]; 69% in assay [16]; 91% in assay [12].
With `O=C(Nc1ccc(Cl)cc1)c1ccccc1NCc1ccncc1`, the residual activity in [2] stood at 80%; in assay [3] it was 38%; in [4] it was 125%.
Turning to `O=C1NC(=O)C(c2c[nH]c3ccccc23)=C1c1c[nH]c2ccccc12`, the residual activity turned out to be 69% in [1]; 38% in assay [3]; 128% in [4]; 25% in [5]; 68% in assay [6]; 17% in assay [7]. Besides, the residual activity in [8] is 5%; in [9], 2%; in assay [15], 116% (inactive); in assay [16], 79%; in assay [13], 71%.
`Cn1sc(=O)n(Cc2ccccc2)c1=O`: the residual activity in [14] came out at 77%; in [2] it was 75%; in [3] it was 64%; in assay [17], 89%; in assay [18], 90%; in assay [4] it was 93%. Also, the residual activity in [6] was 79%; in assay [7], 17%; in assay [8] it was 89%; in assay [9] it was 85%; in assay [15] it was 87% (inactive); in assay [16], 19%. The residual activity in [11] amounted to 90%; in assay [13], 64%; in assay [19], 99%; in assay [12], 93%.
As to `O=S(=O)(c1cccc2cnccc12)N1CCCNCC1`, the residual activity turned out to be 60% in assay [14]; 8% in [1]; 80% in [6]; 26% in assay [7]; 67% in assay [9]; 84% in assay [11]. Further, the residual activity in assay [13] was 20%; in assay [19], 100%.
Turning to `O=C(Nc1nc2ccccc2n1CCN1CCOCC1)c1cccc([N+](=O)[O-])c1`, in assay [3], the residual activity was 77%.
For `CCOc1nc(NC(=O)Cc2cc(OC)ccc2OC)cc(N)c1C#N`, the residual activity in assay [2] turned out to be 78%; in assay [3] it was 71%; in assay [10] it was 130%; in assay [13] it was 54%.
Take `N#C/C(=C\c1ccc(O)c(O)c1)C(=O)NCc1ccccc1`: the residual activity turned out to be 48% in [1]; 78% in [2]; 70% in [3]; 102% in assay [17]; 80% in assay [18]; 144% in [4]. Moreover, the residual activity in assay [10] was found to be 65%; in [7] it was 82%; in assay [12] it was 102%.
In the case of `COc1cc2ncnc(Nc3cccc(Cl)c3)c2cc1OC`, the residual activity in [2] was found to be 48%; in [3], 13%; in assay [17], 40%; in assay [18] it was 4%; in assay [4], 111%; in assay [5] it was 110%. For the same compound, the residual activity in [6] was 110%; in assay [7], 108%; in assay [8], 105%; in [9], 101%; in [11], 110%; in [13], 73%.
